# Screening results (PubChem BioAssay)
# In the library only some 19% were active in any assay of this set; here they are far more common.
# Shiga toxin inh: Shiga toxin inhibition. Vero cells, Shiga toxin protein synthesis inhibition reporter. inhibition, % at 38.7 µM. hit rate 9.2% among 290,000. AID 2315; in the data active = inhibition mostly above about 28%, no sharp cut-off; inactive = mostly below about 43%
# Pf growth 48h: P. falciparum growth inhibition at 48 hours (one generation); P. falciparum luciferase growth in erythrocytes, 48 h; Potency, µM (doses to about 28.7 µM), actives largely listed as inhibitors; hit rate 5.9% among 310,000
#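 Luciferase-expressing P. falciparum in infected erythrocytes (2% hematocrit, 0.1% parasitemia final) in RPMI 1640/0.5% Albumax were exposed to compound for 48 hours at 37 C, 5% CO2; growth read as luminescence.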
# AMA1-RON2 inh: AMA1-RON2 (P. falciparum) interaction inhibition; hit rate 0.2% among 360,000; Potency, µM (highest dose often 58.2 µM), usual class: inhibitors; AlphaScreen AMA1-biotinylated RON2 peptide binding; note: nearly all actives have a fitted effect of over 45% in size
#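 AMA1 (3D7) with his tag at 25 nM final met compounds first, then biotinylated RON2 peptide at 25 nM; detection used donor plus acceptor beads, 10 µg/mL apiece, read by AlphaScreen after 30 min at room temperature.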
# Pf growth 96h: P. falciparum growth inhibition at 96 hours; P. falciparum luciferase reporter growth, 96 h; Potency, µM (titrated, usually from 28.7 µM), usual class: inhibitors; hit rate 6.9% among 320,000; AID 504834
#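 P. falciparum expressing integrated firefly luciferase, in erythrocytes at 2% hematocrit, 0.05% parasitemia, incubated with compounds 96 h at 37 C, 5% CO2. Growth inhibition read as loss of luminescence; two-generation exposure targets delayed-death apicoplast inhibitors.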
# SARS PLpro yeast: blocks SARS-CoV papain-like protease in a yeast assay; S. cerevisiae expressing SARS-CoV PLpro, growth rescue; Potency, µM (top dose mostly 32.9 µM), most hits filed as activators; hit rate 0.19% among 330,000; AID 485353; calls by dose curve; note: nearly all actives have a fitted effect of over 55% in size
# Cycloheximide cs: counter-screen for Shiga toxin inhibitors: cycloheximide protein synthesis inhibition | hit rate 12% among 300,000 | max response, % | cell reporter, cycloheximide protein synthesis inhibition counterscreen; in the data active = max response mostly above about 13%, no sharp cut-off; inactive = mostly below about 14%; note: read at 38.3 µM for the half of the compounds with a filed dose
# Hits are given with their value; i = inactive; ? = inconclusive; nt = no result given; [ ] = another dose, or the depositor's remark. Unless noted, calls come from the whole dose curve; as a rule, active = well fitted curve in the direction sought with a large enough effect; inconclusive = small, poorly fitted or top-dose-only effect, or another doubt; inactive = no such curve, though single readings can be large; an effect the other way counts as inactive or inconclusive.
SMILES,Shiga toxin inh,Pf growth 48h,AMA1-RON2 inh,Pf growth 96h,SARS PLpro yeast,Cycloheximide cs
C=C1/C=C(\C)[C@](C)(O)C[C@H](O)CC(=O)[C@H](O)[C@@H](O)[C@H](C)C[C@H](C)OC(=O)/C(C)=C/CC/C=C/[C@@H]2O[C@H]2C[C@H](C)C1,nt,nt,nt,nt,i,nt
O=C(Nc1ccc2c(c1)OCO2)C1CCN(C(=O)c2ccc(Cl)cc2)CC1,i,i,i,i,i,i
O=C(CSc1ncccc1-c1nc2ccccc2[nH]1)NCc1ccco1,56,i,i,i[5.75 µM],i,40
COc1ccc(N2C[C@H](CSC)[C@@H](CC(=O)Nc3ccc(Br)cc3)C2=O)cc1,nt,nt,i,nt,nt,nt
O=C(Nc1cc(S(=O)(=O)N2CCOCC2)ccc1O)c1ccc(NS(=O)(=O)c2ccc(Cl)s2)cc1,i,i,i,i,i,i
COc1ccccc1-n1cnnc1SCC(=O)c1cc(C)n(Cc2cccs2)c1C,37.8,i,i,nt,i,39.0
N#Cc1cn(CCOc2ccccc2F)c2ccccc12,i,2.94µM,i,nt,i,17.6
O=S(=O)(c1ccc(Cl)s1)N1CCc2ccccc2C1,i,i,i,?,i,i
COc1ccc(CNc2nc3nc(C)cc(C)n3n2)cc1,34,i,i,i,i,i
Cn1ccc2c(/C=C/c3ccc(F)cc3)cc3c(c21)C1CCC3C1 (stereo not drawn),nt,nt,i,nt,nt,nt
COc1cc(C(=O)O[C@H]2C/C(C)=C/CC[C@]3(C)O[C@@H]3C(O)C2C(C)C)cc(OC)c1OC (stereo partly drawn),i,?,i,4.15µM,i,i
Cc1onc(-c2ccccc2)c1C(=O)OCC(=O)c1ccc[nH]1,nt,nt,i,nt,nt,nt
COc1ccc(C(=O)COC(=O)c2ccc(OC)c(OC)c2)cc1OC,i,i,i,i,i,i
O=C(Nc1ccc(Cl)cc1)N1N=CCC1c1ccccc1 (stereo not drawn),i,i,i,?,i,20
c1ccc(-c2nccc3ccccc23)cc1,nt,nt,i,nt,nt,nt
O=C(O)/C=C/C(=O)NCc1ccccc1,i,i,i,i,i,i
O=C(c1ccc(Cl)c(S(=O)(=O)N2CCCCCC2)c1)N1CCCC1,i,i,i,i,i,i
CCC(=O)Nc1ccc2c(c1)OC[C@@H](C)N(Cc1ccccc1F)C[C@@H](C)[C@@H](OC)CN(C)C2=O,nt,nt,i,nt,nt,nt
CSc1cccc(NC(=O)c2ccc(NC3=NC4CS(=O)(=O)CC4S3)cc2)c1 (stereo not drawn),i,i,i,i,i,i
CCCC[C@]12Cc3cc(OC)c(OC)cc3C(O1)C1=C(O2)C(=O)c2ccccc2C1=O,i,1.3µM,nt,i[5.75 µM],i[6.58 µM],i
CCOc1ccccc1OCC(=O)Nc1cccc(S(=O)(=O)N2CCCCCC2)c1,nt,?,i,13.1µM,i,nt
O=C(CCN1CCN(c2ccccc2F)CC1)Nc1ccc2c(c1)OCO2,i,i,?,3.29µM,i,i
Cc1cc(C)cc(OCC(=O)N(Cc2ccccc2)C2CCS(=O)(=O)C2)c1 (stereo not drawn),i,i,i,i,i,i
COc1ccc(Cc2nc3ccc(C(=O)NC(C)c4cnn(C)c4)cc3o2)cc1 (stereo not drawn),i,i,i,?,i,i
Cc1cc(C)cc(C(=O)OCC(=O)NC(=O)NC2CCCC2)c1,nt,?,i,i,i,nt
SMILES,Shiga toxin inh,Pf growth 48h,AMA1-RON2 inh,Pf growth 96h,SARS PLpro yeast,Cycloheximide cs
CC(=O)Nc1ccc(NC(=O)C2CCN(S(C)(=O)=O)CC2)cc1,nt,nt,i,nt,nt,nt
O=C(NC(c1ccccc1)c1cnccn1)C1CCN(CCOc2ccc(Cl)cc2Cl)CC1 (stereo not drawn),nt,nt,i,nt,nt,nt
Cc1n[nH]c(C)c1Cc1c(F)cccc1Cl,i,i,i,i,i,i
Cc1ccc(C(=O)Nc2ccc3c(c2)ncn3C)cc1,112,i,i,i,i,26
Cc1ccc(NC(=O)CN2C(=O)S/C(=C/c3ccc(-c4cccc(C(=O)O)c4)o3)C2=O)cc1,i,i,i,i,i,i
O=C(CCCOc1ccccc1)Nc1cccc(S(=O)(=O)N2CCCCCC2)c1,nt,?,i,?,i,nt
Cc1cccc(C(=O)N[C@H](C(=O)OCC(=O)NC(=O)c2cccn2C)C(C)C)c1,i,i,i,i,i,31.8
Nc1[nH]n(-c2ccccc2)c(=O)c1N=Nc1ccc2c(c1)OCCO2,59.1,i,i,i,i,33.4
CC1(C(=O)NNC(=O)c2cccc([N+](=O)[O-])c2)CC1(Br)Br (stereo not drawn),i,i,i,i,i,i
COC(=O)CN(C)C(=O)c1ccc2nc(Cc3cccc(Cl)c3)oc2c1,nt,i,i,?,i,51
C=CCN(C(=O)CN1CCCCC1)c1nc(-c2ccccc2)cs1,i,?,i,i,?,i
CC1(C)CC(=O)c2sc(NC(=O)c3ccco3)nc2C1,i,nt,i,i,i,33
COc1ccccc1C(=O)Nc1ccc(Cc2ccncc2)cc1,i,i,i,i,i,13
COc1ccc(CCC(C)NC(=O)Cc2ccc(OC)c(OC)c2)c(OC)c1 (stereo not drawn),i,i,i,i,i,i
COc1cc(NC(=S)N2CCN(S(=O)(=O)c3ccccc3)CC2)cc(OC)c1,i,?,i,i,i,i
CC(C)Cn1c(N)c(C(=O)COC(=O)CCNS(=O)(=O)c2ccccc2)c(=O)n(C)c1=O,nt,i,i,i,i,nt
O=C(Nc1nnc(-c2ccccc2)s1)c1ccccc1F,59,i,i,i,i,74
Cc1nc(CCNC(=O)C2CCC(=O)N(CCc3cccc(F)c3)C2)sc1C (stereo not drawn),i,i,i,14.7µM,i,i
O=C1CCC(=O)N1c1cccc(-c2nc3ccccc3o2)c1,i,nt,i,?,i,i
CCOc1ccccc1NC(=O)CSc1nnc(NC(=O)c2ccco2)s1,i,i,i,i,i,i
COc1cccc2[nH]c(C(=O)NCc3ccccc3)cc12,i,nt,i,i,i,i
C=C(C)c1cccc(C(C)(C)NC(=O)N2CCN(CC(N)=O)CC2)c1,i,i,i,i[5.75 µM],i,i
CCC(C)[C@H](NC(=O)N1CCCC1)C(=O)O (stereo partly drawn),i,nt,i,6.6µM,i,i
CN1CCN(c2ccc(S(=O)(=O)N3CCCCC3)cc2NC(=O)c2ccc3ccccc3c2)CC1,i,9.28µM,i,9.28µM,i,i
CSc1ccccc1OCc1cc(C(=O)N(C)CC2COCCO2)no1 (stereo not drawn),61,i,i,i,i,30
CCOc1ncccc1C(=O)Nc1ccc(Cl)c(S(=O)(=O)N2CCCC2)c1,i,?,i,?,i,i
Cc1ccc(OC(=O)c2ccc(Br)o2)cc1,i,i,i,i,i,i
N#Cc1ccc(-c2ccccc2)nc1SCC(=O)c1cccc(Cl)c1,i,i,i,i,i,i
Cc1cc(Br)ccc1OCC(=O)N1CCCCCC1,i,nt,i,i,i,25
O=C1C(Cl)=C(NCc2cccnc2)C(=O)c2ccccc21,45,9.3µM,i,8.3µM,i,22
